{"source": "paper PMC4552634", "about": "“A New Set of Chemical Starting Points with Plasmodium falciparum Transmission-Blocking Potential for Antimalarial Drug Discovery” (PLoS ONE, 2015)", "note": "The campaign covered roughly 13,000 compounds. About 3,200 (25%) showed an effect of 50% or more. The list shows a part of the results.", "data": [{"system": "P. falciparum stage V gametocytes", "parameters": "BacTiter-Glo ATP luminescence viability of purified stage V gametocytes in 384-well plates, per cent inhibition versus DMSO", "settings": "48 h, 5 µM; inhibitor", "units": {"% Inhibition": "%"}, "values": [{"smiles": "O=C(CCCCCNC(=O)c1ccc(O)c(-c2ccc(Cl)c(Cl)c2)c1)NC1CCCCCC1", "note": "[TCMDC-140842]", "% Inhibition": -20.8}, {"smiles": "Cc1ccc(CN(Cc2ccc(C(=O)N(C)C)cc2)Cc2ccc3c(c2)OCCO3)cc1C", "note": "[TCMDC-136617]", "% Inhibition": 24.15}, {"smiles": "O=C(NC1CCN(Cc2ccccc2)CC1)c1cccc(-c2cc3cc(Cl)c(Cl)cc3[nH]2)c1", "note": "[TCMDC-141290]", "% Inhibition": -1.614}, {"smiles": "CC(C)CCCC(C)NC[C@@H](O)[C@H](Cc1ccccc1)NC(=O)c1cc(N2CCCC2=O)cc(N(c2ccccc2)S(C)(=O)=O)c1", "note": "(stereo partly drawn) [TCMDC-138851]", "% Inhibition": 82.88}, {"smiles": "COc1cc(C(F)(F)F)nc2c(CNCCCNc3cc(=O)c4ccccc4[nH]3)scc12", "note": "[TCMDC-141145]", "% Inhibition": -12.37}, {"smiles": "CC(C)[C@H]1CC[C@H](C)C[C@@H]1OC(=O)N[C@@H](Cc1ccc(O)cc1)C(=O)NC1CCN(Cc2ccc(OCCCN(C)C)cc2)C1", "note": "(stereo partly drawn) [TCMDC-140497]", "% Inhibition": 106.1}, {"smiles": "COc1cc2nc(N3CCC(CNC(=O)c4ccc(-c5ccc(C(=O)N(C)C)cc5)cc4)CC3)nc(N)c2cc1OC", "note": "[TCMDC-138719]", "% Inhibition": 58.63}, {"smiles": "O=C(/C=C/c1ccc(Cl)c(Cl)c1)N1CCN(C(=O)Nc2cccc(C(F)(F)F)c2)CC1", "note": "[TCMDC-135944]", "% Inhibition": -35.14}, {"smiles": "CCC(C)C#Cc1c(C)nc(N)nc1N", "note": "(stereo not drawn) [TCMDC-137729]", "% Inhibition": -55.19}, {"smiles": "C#CCCC(=O)Nc1cccc(-c2cccc(-c3nc4ccc(C(F)(F)F)cc4[nH]3)c2)c1", "note": "[TCMDC-136856]", "% Inhibition": 5.566}, {"smiles": "Nc1ncnc2nc(-c3ccc(F)cc3)cc(-c3ccc(NC(=O)c4ccccc4)cc3)c12", "note": "[TCMDC-134854]", "% Inhibition": -13.72}, {"smiles": "O=C(Nc1ccsc1)Nc1cccc(-c2cccc(-c3nc4ccc(F)cc4[nH]3)c2)c1", "note": "[TCMDC-133216]", "% Inhibition": -18.7}, {"smiles": "CC(C)(C)c1ccc(NC(=O)c2ccc(CN3CCCN(Cc4ccsc4)CC3)cc2)cc1", "note": "[TCMDC-136445]", "% Inhibition": -5.74}, {"smiles": "COCCNCc1ccc(-c2cccc(CNc3ccc(OC)cc3)c2)cc1", "note": "[TCMDC-140484]", "% Inhibition": -1.116}, {"smiles": "CC(=O)Nc1ccc(OCCN(Cc2ccccc2C(F)(F)F)c2ccc(C#N)c(C(F)(F)F)c2)cc1", "note": "[TCMDC-132802]", "% Inhibition": 0.1764}, {"smiles": "CC[C@H]1CN2CC[C@@H]1C[C@H]2[C@H](O)c1cc[n+]([O-])c2ccc(OC)cc12", "note": "[TCMDC-142004]", "% Inhibition": 8.307}, {"smiles": "O=C(CSc1nc(-c2ccccc2Cl)ns1)Nc1cccc(F)c1", "note": "[TCMDC-124549]", "% Inhibition": 39.34}, {"smiles": "CC1CN(c2cc(=O)n(Cc3ccc(NC(=O)Nc4ccc(-c5ccccc5)cc4)cc3)cn2)CC(C)N1", "note": "(stereo not drawn) [TCMDC-133372]", "% Inhibition": 24.66}, {"smiles": "N=C(N)CCN(Cc1ccccc1)c1ccc(Cl)cc1", "note": "[TCMDC-131835]", "% Inhibition": 9.979}, {"smiles": "COc1ccc2nccc([C@@H](O)CN3CCC(NC(=O)C(c4cc5ccccc5o4)N4CCN(c5ccc(F)cc5)CC4)CC3)c2c1", "note": "(stereo partly drawn) [TCMDC-140996]", "% Inhibition": -29.58}, {"smiles": "CC(=O)c1ccccc1OCCSc1nnc(Cc2cccs2)n1C1CCCCC1", "note": "[TCMDC-123554]", "% Inhibition": -19.51}, {"smiles": "CCNc1cc(C(=O)N[C@@H](Cc2ccccc2)[C@H](O)CNC(C)(C)Cc2ccccc2)cc(N2CCCC2=O)c1", "note": "[TCMDC-134567]", "% Inhibition": 5.299}, {"smiles": "CCC1(CC)N=C(N)N=C(N)N1OCc1ccc(Cl)c(Cl)c1", "note": "[TCMDC-131656]", "% Inhibition": 33.88}, {"smiles": "CN1CCN(Cc2ccc(-c3cccc(-c4nc5ccccc5[nH]4)c3)cc2)CC1", "note": "[TCMDC-132542]", "% Inhibition": 58.54}, {"smiles": "O=C(Nc1nc(-c2cc(F)ccc2F)cs1)c1cncc(Br)c1", "note": "[TCMDC-123613]", "% Inhibition": -58.06}, {"smiles": "Cc1cc(C(=O)NC2CCN(CC3(c4ccccc4)CCCCC3)CC2)on1", "note": "[TCMDC-124832]", "% Inhibition": 67.12}, {"smiles": "O=C(Nc1ccc(C(=O)N2CCN(CCN3CCN(c4cccc(C(F)(F)F)c4)CC3)CC2)cc1)c1ccc(C(F)(F)F)cc1", "note": "[TCMDC-138148]", "% Inhibition": -21.85}, {"smiles": "Cc1cccc2nc(-c3ccc(-c4cccc(NC(=O)CCc5c[nH]cn5)c4)s3)[nH]c12", "note": "[TCMDC-132161]", "% Inhibition": 5.175}, {"smiles": "CC1CCN(Cc2ccc(NC(=O)c3cc4ccc5cccnc5c4[nH]3)cc2)CC1", "note": "[TCMDC-125282]", "% Inhibition": -44.42}, {"smiles": "CC(C)COc1ccc(Cl)cc1Cc1ccc(-c2nc3c(F)cccc3[nH]2)o1", "note": "[TCMDC-136661]", "% Inhibition": 74.56}, {"smiles": "O=C(NC1CC1)c1cnc(N2CCC(COc3cccc(F)c3)CC2)c(Cl)c1", "note": "[TCMDC-134030]", "% Inhibition": 7.356}, {"smiles": "Cc1ccc2[nH]c3ccccc3c(=O)c2c1", "note": "[TCMDC-123947]", "% Inhibition": 19.38}, {"smiles": "CCCCN(C(=O)c1ccccc1Cl)c1nnc(-c2ccccc2C)s1", "note": "[TCMDC-125120]", "% Inhibition": -1.012}, {"smiles": "O=C(C=Cc1ccc(F)cc1)NC1CCC(CCN2CCc3ccc(-c4cnccn4)cc3CC2)CC1", "note": "(stereo not drawn) [TCMDC-140328]", "% Inhibition": 0.8671}, {"smiles": "CCCN(CCC)CCCCC(C)Nc1c2ccc(Cl)cc2nc2ccc(OC)cc12", "note": "(stereo not drawn) [TCMDC-137515]", "% Inhibition": 50.13}, {"smiles": "COc1ccc(CCNCCCCCNCCc2ccc(Cl)cc2)cc1OC", "note": "[TCMDC-131269]", "% Inhibition": 103.7}, {"smiles": "CCC(C)(CC)C(=O)n1ncc2c3c(N)nc(N)nc3ccc21", "note": "[TCMDC-137335]", "% Inhibition": -46.13}, {"smiles": "CS(=O)(=O)N1CC2(CCN(CCC(NC(=O)NCc3ccc(Cl)c(Cl)c3)c3ccc(Cl)c(Cl)c3)CC2)c2ccccc21", "note": "(stereo not drawn) [TCMDC-141769]", "% Inhibition": -4.824}, {"smiles": "CCN(CC)CCCCOc1ccc2c(c1)C(=O)c1cc(OCCCCN(CC)CC)ccc1-2", "note": "[TCMDC-124163]", "% Inhibition": 88.71}, {"smiles": "CN1CCC(c2cc3c(cc2Br)CCN3C(=O)Nc2ccc(-c3ccncc3)c(Cl)c2)CC1", "note": "[TCMDC-139228]", "% Inhibition": 3.26}, {"smiles": "CCn1c(-c2nonc2N)nc2c(-c3cccc(NC(=O)Nc4ccc(Cl)cc4)c3)ncc(OCCCN)c21", "note": "[TCMDC-136152]", "% Inhibition": 102.5}, {"smiles": "CC(C)C[C@@H](C(=O)N[C@H](C(=O)Nc1nccs1)C(C)(C)C)[C@H](CCC(F)(F)F)N(O)C=O", "note": "[TCMDC-138178]", "% Inhibition": 1.039}, {"smiles": "CCCN(C(=O)c1ccccc1C)c1nnc(-c2cccc(C)c2)s1", "note": "[TCMDC-124387]", "% Inhibition": 20.16}, {"smiles": "CCOC(=O)c1ccc(-n2c(C)cc(C=C3SC(=Nc4ccccc4)N(C4CCCC4)C3=O)c2C)cc1", "note": "[TCMDC-125697]", "% Inhibition": -3.505}, {"smiles": "Cc1cc(Nc2ccncc2)n2nc(C)c(-c3ccccc3Cl)c2n1", "note": "[TCMDC-124918]", "% Inhibition": 99.62}, {"smiles": "COc1cc(C)ccc1S(=O)(=O)N1CCCCC(c2ccc(C(F)(F)F)cc2)=N1", "note": "[TCMDC-134533]", "% Inhibition": 19.73}, {"smiles": "C[C@@H](CC1CCCCC1)OC(=O)N(C)[C@@H]1CCN(C#N)C1", "note": "[TCMDC-138502]", "% Inhibition": 39.73}, {"smiles": "COc1ccc(-c2cccc(NC(=O)c3ccccc3)c2)cc1CN1CCCN(C)CC1", "note": "[TCMDC-132627]", "% Inhibition": 80.03}, {"smiles": "FC(F)(F)c1ccc2nc(-c3ccc(-c4cccc(CN5CCN(CCN6CCOCC6)CC5)c4)cc3)[nH]c2c1", "note": "[TCMDC-133943]", "% Inhibition": -11.41}, {"smiles": "CCN(Cc1ccccc1)C1CCN(Cc2cc(Br)ccc2O)CC1", "note": "[TCMDC-123661]", "% Inhibition": 1.171}, {"smiles": "CC(=O)Nc1ccc(Cl)c(Cl)c1", "note": "[TCMDC-125481]", "% Inhibition": -1.69}, {"smiles": "O=C(Nc1cccc(-c2cccc(-c3nc4ccccc4[nH]3)c2)c1)Nc1ccc(F)c(F)c1F", "note": "[TCMDC-133226]", "% Inhibition": -1.107}, {"smiles": "COc1ccc(CNCc2ccccc2)cc1-c1cccc(S(=O)(=O)NCCN2CCCC2)c1", "note": "[TCMDC-132268]", "% Inhibition": 57.83}, {"smiles": "Nc1nc(-c2ccc3c(Nc4ccc(F)c(Cl)c4)ccnc3c2)cs1", "note": "[TCMDC-138353]", "% Inhibition": 24.85}, {"smiles": "CCOC(=O)c1ccc(OCc2ccc(-c3ccccc3)cc2)cc1", "note": "[TCMDC-131397]", "% Inhibition": 4.826}, {"smiles": "CCN(CC)CCCN(CCCN(CC)CC)c1cc(C)nc(Nc2ccc(Cl)cc2)n1", "note": "[TCMDC-137489]", "% Inhibition": 39.75}, {"smiles": "COc1cc2c(cc1COc1ccccc1)CCN1Cc3cc(OC)c(OC)cc3CC21", "note": "(stereo not drawn) [TCMDC-141984]", "% Inhibition": -4.56}, {"smiles": "C=CC[C@@H](C(=O)OCC)[C@@H]1[C@@H](N(CC=C)C(=O)OC(C)(C)C)CCN1C(=O)OCc1ccccc1", "note": "[TCMDC-132035]", "% Inhibition": 7.25}, {"smiles": "CCCCCC(C)N=C(Nc1ccc(C#N)cc1O)Nc1ccccc1Br", "note": "(stereo not drawn) [TCMDC-140129]", "% Inhibition": -25.57}, {"smiles": "O=C(Cc1ccccc1)NC(CCN1CCC(N(C2CC2)S(=O)(=O)c2cccc(C(F)(F)F)c2)CC1)c1ccc(Cl)c(Cl)c1", "note": "(stereo not drawn) [TCMDC-141710]", "% Inhibition": 20.7}, {"smiles": "NC1CCN(c2nc(NCCc3ccc(O)cc3)nc(NCc3ccccc3-c3ccccc3)n2)CC1", "note": "[TCMDC-133441]", "% Inhibition": 29.52}, {"smiles": "Cc1[nH]c2c(C)cccc2c1C1CCN(CCC2CCN(C(=O)/C=C/c3ccc(Cl)c(Cl)c3)CC2)CC1", "note": "[TCMDC-139803]", "% Inhibition": 38.01}, {"smiles": "COc1cc(C(=O)Nc2cccc(-c3nc4ccccc4[nH]3)c2)ccc1OC(C)=O", "note": "[TCMDC-123603]", "% Inhibition": -70.82}, {"smiles": "COc1ccc(CNC(=O)c2cnc3cc(-c4c(C)noc4C)ccc3c2Nc2ccccc2C(C)(C)C)cc1.Cl", "note": "[TCMDC-136367]", "% Inhibition": -23.94}, {"smiles": "CCCCN(CCCC)CCCN(CCCN(CCCC)CCCC)c1cc(C)nc(Nc2ccc(Cl)cc2)n1", "note": "[TCMDC-137487]", "% Inhibition": 97.2}, {"smiles": "COc1ccc(CCN2CCC(CN(C)Cc3cnn(-c4ccccc4)c3)CC2)cc1", "note": "[TCMDC-124632]", "% Inhibition": -8.037}]}]}
